# Compound activity: PubChem BioAssay, several laboratories
# INS-1E GSIS act: primary screen for activators of insulin secretion dependent on glucose, INS-1E cells, GLuc reporter luminescence. AID 743287. 370,000 tested, 0.61% active. INS-1E GLuc reporter insulin secretion, 2-3 h. activation, % at 16.6 µM;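 active = lowest replicate activation of at least 40%, so every replicate reaches that level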;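 note: 0% = median of neutral control wells and 100% = median of IBMX positive control wells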
# A1 inh: inhibitors of the anti-apoptotic protein A1, read as caspase activation; MEF A1-2A-BIM cells, Caspase-Glo 3/7 luminescence, 3 h; percent of clofoctol response, vehicle zero; caspase activation, % (no concentration beside the values); 330,000 tested, 0.066% active; AID 2462;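 active = over half of replicate activation scores above 10%, or exactly half above 10 with the replicate mean above 10; inconclusive = replicate mean below 10 yet half the replicates above 10; inactive = over half of replicates below 10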
# Vif imaging: inhibitors of HIV Vif | HEK293T cells, Vif self-association by quenched fluorescence, imaging, 24 h | inhibition, % at 7.49 µM | 340,000 tested, 0.35% active; in the data active = inhibition above about 50%, passing the limit was not always enough; inconclusive = no clear call, values can overlap the other calls; inactive = below about 31%
# dFosB act: mouse delta FosB homodimer activation | P13346 | purified delta FosB, TAMRA-CDK5 oligo fluorescence polarization; percent of positive-control signal above neutral wells | activation, % at 25 µM | 340,000 tested, 0.99% active | AID 493131;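 active = mean activation above about 17%, with every replicate also reaching it, limit read from the data, passing the limit was not always enough; inconclusive = only one of the two conditions met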
# Target sequence (P13346 whole entry, looked up): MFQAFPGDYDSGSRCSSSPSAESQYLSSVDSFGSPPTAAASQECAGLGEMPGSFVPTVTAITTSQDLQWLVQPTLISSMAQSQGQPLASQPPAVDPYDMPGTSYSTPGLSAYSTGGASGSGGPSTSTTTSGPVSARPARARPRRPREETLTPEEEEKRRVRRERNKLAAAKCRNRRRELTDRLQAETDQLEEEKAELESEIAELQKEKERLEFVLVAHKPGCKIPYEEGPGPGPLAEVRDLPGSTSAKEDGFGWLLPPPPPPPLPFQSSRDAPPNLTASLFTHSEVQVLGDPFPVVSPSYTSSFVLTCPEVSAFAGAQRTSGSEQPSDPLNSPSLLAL
# Neddyl block: cullin neddylation inhibition; P61081+Q13564; TR-FRET cullin neddylation, biochemical; AID 651699; 360,000 tested, 0.58% active; inhibition, % at 25 µM; in the data active = inhibition above about 36%
# * = called active by the depositor; i = inactive; ? = inconclusive; nt = no result given. Shown are actives, neighbours in structure and some others; about 1.9% of the full set was active somewhere.
SMILES,INS-1E GSIS act,A1 inh,Vif imaging,dFosB act,Neddyl block
COc1ccc2c3c(n(C)c2c1)[C@@H](CO)N(C(=O)c1ccccn1)CC31CCN(C(=O)Cc2ccccc2)CC1,-3,nt,nt,nt,nt
CCCC(=O)Nc1ccc2c(c1)C(=O)N(C)[C@@H]1CC[C@H](CC(=O)NCC(F)(F)F)O[C@H]1CO2,-1,nt,nt,nt,nt
CN1CCCN(c2cc(-c3ccc4ccccc4c3)nc3ccnn23)CC1,0,nt,0,nt,46*
CC(=O)c1cccc(NC(=S)NC(=O)C(C)C)c1,nt,0,87*,-1,-7
Cc1noc(C)c1S(=O)(=O)N(C)C[C@H]1Oc2ccc(NS(=O)(=O)c3cccs3)cc2C(=O)N([C@@H](C)CO)C[C@H]1C,4,nt,nt,nt,nt
C/C(Cl)=C\Cn1c(N2CCCC2)nc2c1c(=O)n(C)c(=O)n2C,65*,2,-14,1,-1
CCOC(=O)/C(C#N)=C\c1cc(C)n(-c2ccccc2)c1C,nt,0,0,-10,24
Cc1ccc(-c2ccc(C3[C@@H]4CN(Cc5cccc(F)c5)C[C@H]3N4)cc2)cc1 (stereo partly specified),997*,nt,nt,nt,nt
COc1ccc(NC(=O)CNC(=O)C2CCCCC2)cc1OC,25,0,-2,-12,-13
O=C(COC(=O)c1ccccc1NC(=O)c1ccccc1)c1cccc([N+](=O)[O-])c1,69*,-4,10,-2,-12
O=C(C[C@H]1CC[C@H]2[C@@H](COC[C@@H](O)CN2S(=O)(=O)c2ccc(F)cc2)O1)NCC1CC1,-4,nt,nt,nt,nt
Cc1ccn2cc(CNS(=O)(=O)c3ccc4ccccc4c3)nc2c1,16,1,-4,-14,-17
CCCCNC(=O)c1cn(CC)c2cc(N3CCN(C)CC3)c(F)cc2c1=O,26,0,3,nt,nt
COc1ccc(-c2sc3ccccc3c2-c2ccc(OCCN(C)C)cc2)cc1,25,1,-8,25*,-55
CCCCCCCC/C=C\CCCCCCCC(=O)NCCc1ccc(O)c(O)c1,nt,12*,2,-17,8
COc1cc2ccc3c(CCN(C)C)cc(OC)c(OC)c3c2cc1OC,7,1,4,-2,0
Cc1csc(NC(=O)CSc2nc(C)cs2)n1,nt,1,nt,2,1
CCn1c(C)nc2cc(S(=O)(=O)C(F)(F)F)ccc21,99*,0,-4,-1,-11
N#Cc1ccc(-c2cccnc2)nc1SCC(=O)c1ccccc1,nt,-1,173*,-12,-162
C=C1C(=O)[C@]23C[C@H]1CCC2[C@@]1(C)C(C[C@@H]3O)[C@](C)(C(=O)OC)CC[C@@H]1OC(C)=O (stereo partly specified),134*,nt,40,nt,-1
CCOc1ccc(OCC(=O)N(CCC2=CCCCC2)c2c(N)n(Cc3ccccc3)c(=O)[nH]c2=O)cc1,10,60*,-9,12,6
C[C@@H]1CN([C@H](C)CO)C(=O)c2cccc(NC(=O)c3ccc(-c4nccs4)cc3)c2O[C@@H]1CN(C)Cc1ccncc1,-5,nt,nt,nt,nt
COc1ccc(-c2nc(C#N)c(NCCc3ccccc3)o2)cc1OC,nt,-6,32,-6,nt
O=C(Nc1ccccc1N1CCOCC1)c1cc2ccccc2o1,19,-2,-6,4,22
CCOc1ncccc1C(=O)OCC(=O)NCc1ccc2c(c1)OCO2,-1,1,-4,2,-3
SMILES,INS-1E GSIS act,A1 inh,Vif imaging,dFosB act,Neddyl block
COc1ccc2[nH]c3c(=O)n(N)c(C)nc3c2c1,7,0,-1,3,nt
CCCn1c(=O)[nH]c(=O)c2c1nc(-c1cc([N+](=O)[O-])ccc1Cl)n2CCOC,35,2,65*,2,-8
Cc1cccc(C)c1NC(=O)CNC(=O)c1cn(-c2ccccc2)nc1-c1ccccc1,-10,0,nt,-17,10
Cc1ccc(OCCN2C(=O)CSC2=O)cc1,nt,-1,-13,-4,-10
Cc1cc(C)c2sc(N(CCCN(C)C)C(=O)c3ccc(S(=O)(=O)N4CCc5ccccc5C4)cc3)nc2c1,nt,0,-11,100*,10
O=c1cc(CN2CCCCCC2)nc2sccn12,7,-1,-5,-8,nt
CC(C)Nc1nc(Nc2ccc(C(N)=O)cc2)c2sccc2n1,70*,nt,-6,nt,9
CCN(CC)CCNc1nc2cc(OC)c(OC)cc2c2nc(-c3ccccc3)nn12,10,0,-34,151*,nt
C[C@H](CO)N1C[C@H](C)[C@@H](CN(C)Cc2cccc(C(=O)Nc3ccccc3N)c2)OCc2ccccc2-c2c(n(C)c3ccccc23)C1=O,1,nt,nt,nt,nt
CCOc1nc(N2CCCCC2)nc(-n2cc(-c3ccccc3)nn2)n1,-18,0,55*,-2,6
O=C(N/N=C/c1c(O)n(Cc2ccccc2)c(=O)c2ccccc12)c1cccnc1,-6,0,-2,-13,42*
O=C(N/N=C/c1ccc(F)cc1)c1cc(-c2ccco2)nc2ccccc12,nt,0,1,-17,43*
CCN(C(=O)CSc1nnc(Nc2cccc(C)c2C)s1)C1CCS(=O)(=O)C1 (stereo unspecified),nt,1,56*,1,10
O=C(Nc1nnc(-c2ccc(Cl)cc2)o1)NC1CCCCC1,59*,0,nt,4,3
O=c1[nH]c(CN2CCN(c3ccc(O)cc3)CC2)nc2scc(-c3ccc(Cl)cc3)c12,53*,1,-15,-10,-5
Cc1cc(-c2ccc(Br)cc2)n2nc(C)cc2n1,43*,nt,1,nt,14
Cc1noc(C)c1S(=O)(=O)N(C)C[C@@H]1OCCCC[C@@H](C)Oc2ccc(NS(=O)(=O)c3cccs3)cc2C(=O)N([C@H](C)CO)C[C@H]1C,-15,nt,nt,nt,nt
Nc1c(C(O)(C(F)(F)F)C(F)(F)F)cc(C(O)(C(F)(F)F)C(F)(F)F)c2ccccc12,nt,0,0,4,40*
CCCCc1c(-c2ccccc2OC)ncn1Cc1ccccc1C,186*,nt,nt,nt,nt
CCCN(C)C[C@@H]1Oc2ncc(C#CCN(C)C)cc2C(=O)N([C@H](C)CO)C[C@@H]1C,12,nt,nt,nt,nt
N#CCSc1nc2ccccc2c(=O)n1CC1CCCC1,44*,1,-14,-6,15
O=C(CCC(=O)Nc1ccc(Br)cc1)N/N=C/c1ccccc1O,-31,0,-2,29*,12
CCOc1ccc(-n2nnnc2-c2nc3ccccc3s2)cc1,90*,0,1,-1,-53
Cc1ccc(SCc2nc3ccccc3n2CC(=O)Nc2ccccc2)cc1,nt,-1,nt,0,1
COc1cc2c(cc1OC)C(Cc1ccc(O)cc1)N(C)CC2 (stereo unspecified),40*,-1,1,2,2
COc1ccc2c3c([nH]c2c1)[C@H](CO)N(Cc1ccccc1)CC31CN(S(C)(=O)=O)C1,13,nt,nt,nt,nt
Cc1ccc(-c2ccc([C@@H]3[C@@H]4CN(Cc5ccccc5F)C[C@H]3N4)cc2)cc1,83*,nt,nt,nt,nt
